TcdB GH inh – inhibitors of Clostridioides difficile toxin B glycohydrolase; actives 0.24% (n = 350,000); inhibition, % at 9.99 µM; TcdB glycohydrolase enzymatic assay, plate reader; AID 652162; in the data active = inhibition above about 10%
FadD28 binding – inhibitors of Mycobacterium tuberculosis FadD28 bisubstrate binding | FadD28 bisubstrate probe binding, fluorescence polarization | inhibition, % at 12.5 µM | actives 0.22% (n = 360,000) | AID 588549; in the data active = inhibition above about 8.5%, passing the limit was not always enough; inconclusive = no clear call, values can overlap the other calls
PfHsp40 rescue – rescue of PfHsp40-mediated yeast toxicity. actives 0.68% (n = 340,000). S. cerevisiae expressing PfHsp40, growth rescue, ATP luminescence. AID 504582. growth rescue, % at 12.5 µM; in the data active = growth rescue above about 28%, passing the limit was not always enough; inconclusive = no clear call, values can overlap the other calls;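 note: yeast W303a lacking pdr1 and pdr3 grown in galactose medium; growth measured after three days at 30 °C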
Y pestis TopoI – Y. pestis Topo-I inhibition via cleavage products; Y. pestis Topo-I cleavage product accumulation, plate reader; activity, % at 10 µM; actives 0.064% (n = 360,000); AID 504884; in the data active = activity above about 50%, passing the limit was not always enough; inconclusive = no clear call, values can overlap the other calls
PrP 5UTR inh – suppresses PrP 5' UTR mRNA reporter expression; cell-based PrP 5' UTR mRNA reporter, plate reader; inhibition, % (test concentration not listed); actives 0.35% (n = 340,000); AID 488862; in the data active = inhibition above about 52%; note: 0 = median of the neutral control wells
Mtb BioA inh – inhibitors of Mycobacterium tuberculosis BioA enzyme; purified M. tuberculosis BioA enzyme, plate reader; actives 0.096% (n = 360,000); AID 602481; inhibition, % at 9.99 µM; in the data active = inhibition above about 40%; inconclusive = no clear call, values can overlap the other calls
The depositor's hits bear a star; ? = inconclusive; nt = not tested or not shown. Rows were chosen to be rich in hits. Some 1.2% of all compounds tested hit in one or more screens of this group.

SMILES	TcdB GH inh	FadD28 binding	PfHsp40 rescue	Y pestis TopoI	PrP 5UTR inh	Mtb BioA inh
Cc1cc(C)nc(SCC(=O)c2ccc(C)c(C)c2)n1	-0.8	0.3	-0.3	8.3	5.6	0.2
COc1ccccc1NC(=O)N[C@H]1CC[C@@H](CCNS(=O)(=O)c2ccc(F)cc2)O[C@H]1CO	0.9	nt	nt	nt	nt	1.8
COc1ccc(CNc2ncnc3sccc23)cc1OC	2.2	-2.7	-1.2	-10.0	-22.1	nt
CC(=O)c1cccc(NC(=O)NC2CCCCC2)c1	0.9	-2.6	0.6	0.6	-14.3	0.3
O=C(NNC(=O)c1cc2ccccc2cc1O)NC1CCCCC1	0.1	-4.8	59.7*	-10.3	-16.6	-2.2
Cc1cc(Nc2ccccc2)nn1C(=O)c1ccc(Br)cc1	nt	-1.9	1.9	-1.6	-1.9	-0.8
O=C(Cc1ccccn1)N1CC(=O)N2[C@@H](CO)[C@H](c3ccc(C#CC4CCCC4)cc3)[C@@H]2C1	0.5	nt	nt	nt	nt	nt
O=C(C[C@@H]1CC[C@H]2[C@@H](COC[C@@H](O)CN2C(=O)Nc2cccc(Cl)c2)O1)N1CCCCC1	0.2	nt	nt	nt	nt	-1.3
O=C1NC(=S)NC1=Cc1ccc(O)cc1	16.4*	0.8	1.3	-5.2	-60.6	0.3
CC1Oc2cc3c(-c4c(O)cc(O)c5c(O)c6c(cc45)OC(C)C(C)C6=O)c(O)cc(O)c3c(O)c2C(=O)C1C (stereo not given)	nt	31.3*	76.5*	-51.6	38.7	-0.3
CCCCCC/C(=N/O)c1ccccn1	nt	-2.8	161.9*	5.5	-26.6	-0.1
COc1ccc(C=O)cc1OS(=O)(=O)c1ccc(NC(C)=O)cc1	1.5	-2.3	41.6*	-2.4	-3.8	nt
CCCCNC(=S)Nc1ccc([N+](=O)[O-])cc1	nt	-1.2	-2.0	1.5	-9.6	3.4
O=C(Oc1cc2oc(=O)cc(-c3ccccc3)c2cc1Cl)C1CCCCC1	nt	-2.3	68.0*	9.4	-15.1	-0.3
CCOC(=O)NC(=O)CSc1ccccn1	0.4	-2.7	-1.2	8.5	-19.9	-0.7
O=C(N/N=C/c1cc(Br)ccc1O)c1ccccc1Cl	nt	-20.0	465.8*	-10.2	13.2	6.6
O=C(c1ccc(C(=O)N2CCCc3ccccc32)s1)N1CCCc2ccccc21	nt	-3.4	50.8*	17.7	-17.4	-0.8
COC(OC)c1ccnc(-c2ccc(OC(C)=O)cc2)n1	-0.4	0.5	51.7*	2.4	-17.7	nt
CC(=O)c1cccc(NC(=O)NC2CCCCCCC2)c1	1.7	15.0*	-0.9	7.1	-20.7	-1.0
COc1cccc2c1NC(C(=O)O)C1CC=CC21 (stereo not given)	nt	6.5	-0.1	-8.6	-14.5	nt
COc1ccc(NCc2nc3ccccc3n2CCOc2ccc(C)cc2)cc1	-0.7	-0.2	75.1*	17.6	-52.6	nt
Cc1oc2ccc(OC(=O)N(C)C)cc2c1C(=O)OC(C)C	nt	-1.3	159.8*	21.2	-6.7	2.8
CCC(=O)N1C[C@@H](C)[C@@H](OC)CN(C)C(=O)c2ccc(NC(=O)c3ccno3)cc2OC[C@@H]1C	0.0	nt	nt	nt	nt	0.2
CC(C)NC(=O)N1[C@H](CO)[C@H]2c3ccccc3N(C(=O)Nc3ccc(Cl)cc3)C[C@H]21	-0.5	nt	nt	nt	nt	-2.9
CCCNC(=O)C[C@@H]1C[C@@H]2c3cc(NS(=O)(=O)c4ccc(F)cc4)ccc3O[C@@H]2[C@@H](CO)O1	-0.9	nt	nt	nt	nt	-0.9
SMILES	TcdB GH inh	FadD28 binding	PfHsp40 rescue	Y pestis TopoI	PrP 5UTR inh	Mtb BioA inh
COc1cc(-c2noc(C)c2C#Cc2ccccn2)cc(OC)c1OC	2.7	-5.0	3.0	6.1	17.5	3.8
COC(=O)CSc1nc2cc3c(cc2cc1C)OCCO3	nt	-4.2	163.0*	3.8	-13.6	-1.8
CCN(CC)c1nc(-c2ccccn2)nc(-c2ccccc2)c1C#N	0.4	-2.8	71.4*	27.1	-51.3	nt
CCOC(=O)c1ccc(N2C(=O)CC(N3CCC(O)(c4ccc(Cl)cc4)CC3)C2=O)cc1 (stereo not given)	nt	0.4	534.4*	13.4	-2.9	5.4
COc1cc(NC(=O)C2CC(c3c(F)cccc3Cl)=NO2)c(OC)cc1Cl (stereo not given)	0.6	1.1	1.1	10.2	-6.7	0.1
CC(C)CC(=O)/C(=C\c1ccc(Cl)cc1Cl)n1cncn1	nt	-6.1	125.4*	-1.7	-18.3	2.0
CC(C)(C)c1ccc(NC(=O)Nc2ccc(OCC(=O)N3CCOCC3)cc2)cc1	0.2	24.6*	0.9	18.0	-61.3	nt
CCN1/C(=C/c2sc(-c3ccccc3C)c[n+]2C)Sc2ccccc21	4.0	-2.7	312.3*	12.4	-5.4	nt
C[C@@H]1CN([C@@H](C)CO)C(=O)Cc2cc(NC(=O)NC3CCCCC3)ccc2O[C@H]1CN(C)S(=O)(=O)c1cccs1	-0.6	nt	nt	nt	nt	2.5
O=C(Nc1ccccc1F)N[C@@H]1CC[C@H](CCNS(=O)(=O)c2ccc(Cl)cc2)O[C@@H]1CO	0.9	nt	nt	nt	nt	2.0
CC[C@@H](C(=O)[C@@H](C)[C@@H](O)[C@H](C)CCc1ccc(C)c(O)c1C(=O)O)[C@H]1O[C@](CC)([C@H]2CC[C@](O)(CC)[C@H](C)O2)C[C@@H]1C	0.9	-1.5	184.3*	10.0	-24.9	2.9
Cc1cccc(COCC(Cc2ccccc2)N2CCN(C(=O)c3ccc(Cl)c(Cl)c3)CCC2=O)c1 (stereo not given)	-1.2	-1.4	6.6	22.9	-8.7	-0.5
Cc1cccc(C)c1NS(=O)(=O)c1ccc(-c2cnc(C3CC3)o2)cc1	0.1	-6.3	282.8*	7.9	30.2	1.1
CC1CCc2nc(NC(=O)Cc3cccs3)sc2C1 (stereo not given)	nt	-8.9	4.8	0.0	-111.6	2.7
CCCC#Cc1cnc2c(c1)C(=O)N([C@@H](C)CO)C[C@H](C)[C@@H](CN(C)S(=O)(=O)c1ccccc1)O2	0.2	nt	nt	nt	nt	0.5
Cc1cc(/C=C2\C(=O)NC(=O)N(Cc3ccccc3Cl)C2=O)c(C)n1-c1ccc(C(=O)O)cc1	-0.3	-1.2	0.5	-1.0	-27.9	nt
Cc1ccc(COC(=O)c2cc([N+](=O)[O-])ccc2N2CCOCC2)cc1	1.2	-4.1	-1.2	22.0	77.1*	-0.3
Clc1ccc(COC(Cn2ccnc2)c2ccc(Cl)cc2Cl)cc1 (stereo not given)	0.3	-4.7	92.8*	61.9*	-22.8	11.2
CNC[C@H]1Oc2ccc(NC(=O)CCC(F)(F)F)cc2CC(=O)N([C@@H](C)CO)C[C@H]1C	1.3	nt	nt	nt	nt	-0.9
O=P1(Oc2ccccc2)OCCCS1 (stereo not given)	14.4*	-1.0	-0.1	-4.8	-9.4	nt
O=C(OCc1ccccc1)c1cn(-c2ccccc2)nc1-c1ccncc1	nt	0.5	104.0*	31.9	-9.1	nt
COc1ccc(N2C(=O)CC(SCC(=O)O)C2=O)cc1 (stereo not given)	-0.3	-4.7	0.2	0.1	-22.2	-1.7

Compound activity as filed in PubChem BioAssay.
